This passage reports growth results from PubChem BioAssay (NCI).

“And” between values parts separate entries of the source, which are not always exact repeats. Equal values may be shown once. The panel holds about 83,000 compounds, 20% with a hit somewhere; the sample as a whole holds those more often.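 Negative percent growth values reflect cell death: -40 means 40% of the cells present at the start died, and -100 means all died.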 Values without a mark were called inactive. The source made the active and inactive calls. The calls were made as follows: active = growth percent below 10; inactive = the rest.

The test deals with SW-620 colon. The experiment in a line: NCI-60 one-dose screen, 48 h (100 = growth as untreated, 0 = no growth, -100 = all killed). Conditions: 10 µM unless noted.
As to `NC1=CC(=O)c2cccnc2C1=O`, the growth was -80% (active).

For the molecule `Cn1c(=O)c2c(nc(Nc3cc(=O)[nH]c(=O)[nH]3)n2Cc2ccccc2)n(C)c1=O`, the growth is 19.3%.

For `O=C(c1ccc(Nc2nccc(NCCCNc3ccnc4cc(Cl)ccc34)n2)cc1)N1CCCCC1`, the growth was 26.3%.

With `COc1c(NC=O)c2c(c([N+](=O)[O-])c1OC)C(=O)OC2`, the growth was 109% and 103%.

Consider `COc1ccc(Cl)cc1Nc1nc(C(F)(F)F)ccc1C(=O)N/N=C/c1ccc(N(C)C)cc1`, for which the growth was 109%.

Consider `CC1=C2[C@@H](CC1)[C@]1(C)O[C@@](C3CC3)(C[C@H]1OC(=O)CO)[C@H]2OC(=O)/C=C/c1ccccc1`, for which the growth is 103%.

As for `CC/C=C\C/C=C\C[C@H](O)C/C=C1/C(=O)C=C[C@@H]1C/C=C\CCCC(=O)OC`, the growth is -46.3% (active).

Regarding `Cc1[nH]c(C(=O)Nc2nc3ccc(NC(=O)CCN)cc3s2)c(Cl)c1Cl`, the growth is 43.7%.

Take `COc1cc(Cl)cc(-c2nn(C(=O)NS(=O)(=O)c3ccc(Cl)cc3)cc2-c2ccncc2)c1`: the growth is 114%.

Take `C[C@@H]1O[C@@H](O[C@H]2[C@@H](OC(=O)[C@]34CCC(C)(C)C[C@H]3C3=CC[C@@H]5[C@@]6(C)C[C@H](O)[C@H](O[C@@H]7O[C@H](CO)[C@@H](O)[C@H](O)[C@H]7O)[C@@](C)(CO)[C@@H]6CC[C@@]5(C)[C@]3(C)C[C@H]4O)OC[C@@H](O)[C@@H]2O)[C@H](O)[C@H](O[C@@H]2OC[C@@H](O)[C@H](O[C@@H]3OC[C@](O)(CO)[C@H]3O[C@@H]3OC[C@@H](O)[C@H](O)[C@H]3O)[C@H]2O)[C@H]1O[C@@H]1OC[C@](O)(CO)[C@H]1O`: the growth was 75.4%.

With `Cc1c(O)c(O)cc2c3c(oc12)CC(c1ccc2c(c1)OCO2)CC3=O` (stereo unspecified), the growth was 81.7%.

On to `COc1cc(F)c(/C=C/c2cc(/C=C/c3cc(OC)c(OC)cc3F)n(-c3cc(F)cc(F)c3)n2)cc1OC`, for which the growth was 0.82% (active).

In the case of `CN1CCN(CCCN2c3ccccc3Sc3ccc(Cl)cc32)CC1`, the growth is 83.2% and 94%.

For the molecule `O=C(N=Nc1c(O)[nH]c2ccccc12)Nc1ccccc1Cl`, the growth was 85.2%.

As to `OCCN1CCN(CC/C=C2\c3ccccc3Sc3ccc(Cl)cc32)CC1`, the growth was -75.2% (active) and 0.592% (active).

With `COc1nc2ccc(C)cc2cc1/C=[N+](\[O-])c1ccccc1`, the growth is 49.9%.

`O=C(CCN1CCOCC1)Nc1cccc(-n2cc(-c3ccncc3)c(-c3ccc(Cl)c(O)c3)n2)c1`: the growth was 23.4%.

Turning to `CN1CCN(c2ccc(Nc3ncc(C(N)=O)c(NCCCNC(=O)C4CCC4)n3)cc2)CC1`, the growth is 70.9%.

For `CN(C)c1ccc2nc3ccc(=O)cc-3sc2c1`, the growth is 31.9% and 47.4%.

For `CC(=O)N1N=C(c2ccc(Nc3nc(Nc4ccc(F)cc4)nc(Nc4ccc(F)cc4)n3)cc2)CC1c1ccccc1` (stereo unspecified), the growth is 95.7%.

With `C/C=C(\C)C(=O)N[C@H]1CC[C@]2(C)C3CC[C@@]4(C)C(CC[C@@H]4C(C)N(C)C)C3CCC2[C@H]1OC(C)=O` (stereo partly specified), the growth was -93% (active).

Take `Cc1ccc(-c2nc3nc(-c4ccc(Cl)cc4)nc(N4CCCNCC4)c3o2)cc1`: the growth is -81.9% (active).

Consider `Nc1n[nH]c2cccc(C#Cc3cccc(NC(=O)c4ccc(N5CCOCC5)c(C(F)(F)F)c4)c3)c12`, for which the growth was 21.5%.

Take `O=C1C(c2c[nH]c3ccccc23)=C(c2coc3cc(Br)ccc23)C(=O)N1O`: the growth is 102%.

As to `Cc1cc(N2CCCCC2)nc(NCc2cc(Nc3ccnc4cc(Cl)ccc34)ccc2F)n1`, the growth was -19.2% (active).

With `CC1(C)C(N)=Nc2cc(OCCCN3Cc4ccc(OCCc5cn(CC(=O)N6CCC(CCN7CCCC7)CC6)nn5)cc4C3)c(OCC3CC3)cc21`, the growth was 109%.

Turning to `CS(=O)(=O)Nc1cc(-c2ccc3ncnc(Nc4ccc(F)c(Cl)c4)c3c2)cnc1Cl`, the growth was 13.8%.

As to `Cc1cnc(C(=O)NNc2nc3sc4c(c3c(=O)[nH]2)C(C)CCC4)cn1` (stereo unspecified), the growth was 35.3%.

As to `Cn1cc2c(=O)nc3c(-c4nc5ccccc5[nH]4)n[nH]n3c2n1`, the growth was 97.2%.

Take `Cc1ccc(-c2nc3nc(-c4ccc(F)cc4)nc(N4CCCNCC4)c3o2)cc1`: the growth is -84.6% (active).

For the molecule `COc1ccc2c(c1)c(-c1nc(-c3c[nH]c4c(Cl)nccc34)cs1)cn2C`, the growth was 103%.
